Source: PubChem BioAssay (NCATS)
Inconclusive results are not listed. Calls of active or inactive are those of the source. The call rests on the fitted dose curve; in most records, active means well fitted inhibition curve with a large enough effect; inconclusive means small, poorly fitted or top-dose-only effect; inactive means flat fitted curve, though single readings scatter.

experiment: P-glycoprotein substrates identified in KB-8-5-11 adenocarcinoma cell line, qHTS therapeutic library screen (AID 1346987); details: KB-8-5-11 (P-gp overexpressing) viability, CellTiter-Glo, 72 h; series mostly up to 44.5 µM; activity change, negative = cytotoxicity: at the top concentration; further: nearly all actives have a fitted effect of over 65% in size
Procedure, shortened: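 In this qHTS, P-gp-rich KB-8-5-11 cells received library compounds across a concentration range. Viability was quantified by luminescence after 72 h at 37 degree C.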
On the % scale 0 is the no-effect control and ±100 the full control effect; potency means the concentration at half of the fitted maximal effect.

SMILES	activity change, negative = cytotoxicity	Potency	outcome
CC(=O)OCC(=O)[C@H]1CC[C@H]2[C@@H]3CC[C@H]4C[C@H](O)CC[C@]4(C)[C@H]3C(=O)C[C@]12C	13.7% [at 17.3 µM] (inactive)		
COCC1OC(=O)c2coc3c2C1(C)C1=C(C3=O)C2CCC(=O)C2(C)CC1O (centres undefined)	2.32% (inactive)		
O=C(C[C@@H]1NCCC[C@H]1O)Cn1cnc2cc(Br)c(Cl)cc2c1=O	5.56% (inactive)		
C[C@]12CCC(=O)C=C1C=C[C@@H]1[C@@H]2CC[C@@]2(C)[C@H]1CC[C@@]2(O)CCC(=O)O	-10.2% [at 17.3 µM] (inactive)		
CCC(C)(C#N)O[C@@H]1O[C@H](CO)[C@@H](O)[C@H](O)[C@H]1O (some centres undefined)	0.226% (inactive)		
C[C@H]1CC[C@]2(NC1)O[C@H]1C[C@H]3[C@@H]4CC[C@H]5C[C@@H](O)CC[C@]5(C)[C@H]4CC[C@]3(C)[C@H]1[C@@H]2C	-1.36% (inactive)		
OC1(c2ccc(Cl)cc2)c2ccccc2C2=NCCN21 (centres undefined)	-4.41% (inactive)		
[H+].[H+].[Hg+2].[O-]B([O-])[O-].[c-]1ccccc1		1300 nM (active)	
CO[C@@H]1[C@H](O)[C@@H](O[C@@H]2C[C@H]3CC[C@@H]4C(CC[C@]5(C)[C@@H](C6=CC(=O)OC6)CC[C@]45O)[C@@]3(C)[C@H](O)C2)O[C@H](C)[C@@H]1O[C@@H]1O[C@H](CO)[C@@H](O)[C@H](O)[C@H]1O (some centres undefined)		385 nM (active)	
COC(=O)C1(C)CCC(O)C2(C)c3cc(O)c(C(C)C)cc3C(O)C(OC(C)=O)C12 (centres undefined)	5.44% [at 17.3 µM] (inactive)		
COc1c(C(C)C)cc2c(c1O)[C@@]1(C(=O)O)CCCC(C)(C)C1CC2 (some centres undefined)	-25% (inactive)		
CCOC(=O)/C=C(C)/C=C/C[C@@H](C)CCCC(C)C	-4.36% (inactive)		
C[C@H]1CCC[C@H](O)CCCCCc2cc(O)cc(O)c2C(=O)O1		14600 nM (active)	
OC[C@@H](O)[C@H]1O[C@@H]2O[C@@H](C(Cl)(Cl)Cl)O[C@@H]2[C@H]1O	-16% (inactive)		
O=S(=O)(O)c1cc(O)ccc1O	-1.39% [at 17.3 µM] (inactive)		
Cn1ncnc1COc1nn2c(-c3c(F)cccc3F)nnc2cc1C1CCC1	-7.33% (inactive)		
Oc1cccc[c]1[Hg][Cl]		5170 nM (active)	
O=[N+]([O-])c1ccccc1	0.576% (inactive)		
CC(N)Cc1c[nH]c2ccccc12 (centres undefined)			inactive
ClC(Cl)(Cl)Cl	-0.758% (inactive)		

SMILES	activity change, negative = cytotoxicity	Potency	outcome
ClC=C(Cl)Cl	-2.4% (inactive)		
C=CCN=C=S	-3.73% (inactive)		
CC(=O)Oc1ccc2c3c1O[C@H]1[C@@H](OC(C)=O)C=C[C@H]4[C@@H](C2)N(C)CC[C@@]341		inactive	
CC1=CC2/C=C(\C)CCC(O)C3OC(C)(C)OC3CC(=O)OC23C(=O)NC(CC(C)C)C3C1C (centres undefined)	-2.51% [at 17.3 µM] (inactive)		
C[C@H]1O[C@@H](O[C@H]2C[C@@H](O)[C@]3(CO)C4C(CC[C@]3(O)C2)[C@@]2(O)CC[C@H](C3=CC(=O)OC3)[C@@]2(C)C[C@H]4O)[C@@H](O)[C@@H](O)[C@H]1O (some centres undefined)		432 nM (active)	
CC1(C)S[C@@H]2[C@H](N)C(=O)N2[C@H]1C(=O)O	-1.5% [at 17.3 µM] (inactive)		
CC(=O)OC12C(O)C(C)C3(O)C4C=C(C)C(=O)C4CC(CO)=CC3C1C2(C)C (centres undefined)			inactive [at 17.3 µM]
COCC(C)N(C(=O)CCl)c1c(C)csc1C (centres undefined)	13.4% (inactive)		
C[C@@](O)(COc1ccc(C#N)cc1)C(=O)Nc1ccc(C#N)c(C(F)(F)F)c1	-4.82% (inactive)		
[O]=[Cd]	-20% (inactive)		
Cc1cccc(C(C)c2cnc[nH]2)c1C (centres undefined)	9.02% (inactive)		
CNC(C)C(O)c1ccc(O)cc1 (centres undefined)		inactive	
COC1CC(O[C@H]2CC[C@]3(C=O)C4CC[C@]5(C)[C@@H](C6=CC(=O)OC6)CC[C@]5(O)[C@@H]4CC[C@]3(O)C2)OC(C)C1O[C@@H]1O[C@H](CO)[C@@H](O)[C@H](O)[C@H]1O (some centres undefined)		153 nM (active)	
COc1ccc(OC)c([C@@H](O)[C@H](C)N)c1	5.55% (inactive)		
Clc1ccc(OCC2=NCCN2)cc1Cl	6.64% (inactive)		
OCCCCC#Cc1cncc(OC[C@@H]2CCN2)c1	1.45% (inactive)		
CCc1[nH]c2ccc(OC)cc2c1CCN(C)C	-5.5% (inactive)		
COC1C(O)C(OC2CCC3(C=O)C(CCC4C3CCC3(C)C(C5=CC(=O)OC5)CCC43O)C2)OC(C)C1OC1OC(CO)C(O)C(O)C1O (centres undefined)		432 nM (active)	
CNC(=O)OCC[N+](C)(C)C	-10.8% (inactive)		
